These results are taken from PubChem BioAssay (NCATS).

Records with an inconclusive call do not appear. Activity calls are given as the source filed them. Calls come from the whole dose curve; as a rule, active = well fitted inhibition curve with a large enough effect; inconclusive = small, poorly fitted or top-dose-only effect; inactive = flat fitted curve, though single readings scatter. Where a SMILES comes first, the peptide text is derived from it. Bridges are numbered along the chain shown (N, C = ends). [ ]: non-standard residue; d: D form. hArg = N=C(N)NCCCC[C@H](N)C(=O)O; Mpa = O=C(O)CCS

This test in a line: qHTS to identify inhibitors of the type 1 interferon - major histocompatibility complex class I in skeletal muscle: primary screen against the NCATS Pharmaceutical Collection (AID 1347407). The following applies: human skeletal muscle cells, IFN-b-induced MHC-I HiBiT luminescence, 24 h; series mostly up to 45.9 µM. From the text: Assay Submitter (PI): Travis B. Kinder Ph.D. & James Inglese Ph.D.
Assay Development and Screening Technology Laboratory (ADST)
National Center for Advancing Translational Sciences (NCATS), Rockville, MD
National Institute of Health (NIH), Bethesda, Maryland
Idiopathic inflammatory myopathies, collectively referred to as myositis, are a group of rare autoimmune diseases characterized by skeletal muscle inflammation, weakness, and usually accompanied by systemic pathologies of the skin, lungs, or vasculature. Current immunosuppressive therapies and glucocorticoids are often not curative and are accompanied by harsh side effects, especially in children with juvenile myositis. We initiated a drug repurposing and development program to identify more targeted, less toxic therapeutics to treat myositis. Although its cause is not known, muscle from a subset of patients have an abundance of the inflammatory type 1 interferon (IFN) and a down-stream product major histocompatibility complex class I (MHC class I), which are both thought to contribute to damage and weakness. We conducted quantitative high throughput screening on 6,576 compounds (4,679 unique) through a series of cell-based assays to identify those that inhibit the IFN-stimulated expression of MHC class I in muscle precursor cells (myoblasts). The compound identification and evaluation strategy utilized a primary screen with reporter-tagged MHC class I in genome-engineered myoblasts, ATP content counter screen for viability, HLA-ABC immunofluorescence secondary screen, and HLA-B RT-qPCR tertiary screen.
The primary screen utilized CRISPR/Cas9 genome-engineering of immortalized human myoblasts, C25cl48, where a pro-luminescent reporter HiBit was fused to the C-terminus of endogenous MHC class I allele HLA-B*08:01 (HLA-B HiBit myoblasts). HiBit is an 11 amino acid fragment of NanoLuc luminescent reporter (Promega Corporation), and when complexed to the larger LgBit fragment, the reconstituted enzyme produces light in the presence of furimazine substrate (Schwinn et al., 2018). Briefly, HLA-B HiBit myoblasts were plated into 1536-well plates, treated with 4.0 ng/ml human IFN-beta and 2,816 compounds from the NCATS Pharmaceutical Collection (NPC) that contains all drugs approved in the US, EU, and Japan (Huang et al., 2011) in an 8-point, 1:5 titration with a high final concentration of 46 uM. After 24 hrs of treatment, cells were assayed by Nano-Glo HiBiT Lytic Detection System (Promega) and luminescence measured by a ViewLux 1430 Ultra HTS (Perkin Elmer).
Huang R, Southall N, Wang Y, Yasgar A, Shinn P, Jadhav A, Nguyen D-T, Austin CP. 2011. The NCGC pharmaceutical collection: a comprehensive resource of clinically approved drugs enabling repurposing and chemical genomics. Sci Transl Med 3:80ps16. doi:10.1126/scitranslmed.3001862
Schwinn MK, Machleidt T, Zimmerman K, Eggers CT, Dixon AS, Hurst R, Hall MP, Encell LP, Binkowski BF, Wood K V. 2018. CRISPR-Mediated Tagging of Endogenous Proteins with a Luminescent Peptide. ACS Chem Biol 13:467-474. doi:10.1021/acschembio.7b00549
PROTOCOL TABLE (as described by Inglese et al., 2007)
SEQUENCE No. (e.g., 1, 2, 3, etc.); […] (e.g., Cells, Incubation, Reagent, etc.); VALUE; DESCRIPTION
1a; Cells; 5 uL; Use a Multidrop Combi (Thermo Scientific) to seed 350 cells/well into nine Greiner 1536 well white/solid bottom, high base, TC plates in 5 ul/well of iHSKM growth medium (GM) without dexamethasone into columns 1+2. Add metal lids with gas-exchange holes
1b; Cells; 5 uL; Use a Multidrop Combi (Thermo Scientific) to seed 350 cells/well into nine Greiner 1536 well white/solid bottom, high base, TC plates in 5 ul/well of iHSKM GM without dexamethasone + 4 ng/ml IFN-b into columns 3 - 48. Add metal lids with gas-exchange holes
2; Incubate; 1 hr; Incubate at 37 C, 5% CO2, 95% RH
[…]
(In general: Quantitative high-throughput screening tests each substance at several concentrations.)
With `Nc1ccc(S(=O)(=O)c2ccc(N)cc2)cc1`, the compound was classed as inactive.

Consider `COCC(=O)Nc1c(I)c(C(=O)NCC(O)CO)c(I)c(C(=O)N(C)CC(O)CO)c1I` (stereo not given), for which the compound was classed as inactive.

As for `O=C1c2ccccc2C(=O)C1c1ccc(Br)cc1`, the outcome was inactive.

In the case of `Cc1c(NC(C)C)c(=O)n(-c2ccccc2)n1C`, the result was inactive.

Take `CC(=O)N(CC(O)CO)c1c(I)c(C(=O)NCC(O)CO)c(I)c(C(=O)NCC(O)CO)c1I` (stereo not given): the call was inactive.

Turning to `O=C(c1ccccc1)C(O)c1ccccc1` (stereo not given), the result was inactive.

With `O=C(O)c1ccc[n+]([O-])c1`, the call was inactive.

`OCCN1C[C@H](O)[C@@H](O)[C@H](O)[C@H]1CO`: the result was inactive.

In the case of `NCC1CCC(C(=O)Oc2ccc(CCC(=O)O)cc2)CC1` (stereo not given), the call was inactive.

As for `CCOC(=O)OC(C)OC(=O)[C@@H]1N2C(=O)[C@@H](NC(=O)[C@H](N)c3ccccc3)[C@H]2SC1(C)C` (stereo not given in full), the compound was called inactive.

For `COc1nccnc1NS(=O)(=O)c1ccc(N)cc1`, the compound was classed as inactive.

Regarding `O=C(O)[C@@H]1[C@H]2C[C@H]3c4[nH]c5ccccc5c4CCN3C[C@@H]2CC[C@@H]1O`, the result was inactive.

Consider `O=C(O)c1ccccc1OP(=O)(O)O`, for which the outcome was inactive.

In the case of `C[C@@H]1CCC[C@H](C)N1`, the compound was classed as inactive.

On to `O=C(O)CNC(=O)c1ccccc1I`, for which the result was inactive.

For `CC(=O)Nc1ccccc1`, the compound was classed as inactive.

For the compound `NS(=O)(=O)c1ccc(NC(=O)CCC(=O)O)cc1`, the outcome was inactive.

With `Cc1c(C)c2c(c(C)c1OC(=O)c1cccnc1)CC[C@@](C)(CCC[C@H](C)CCC[C@H](C)CCCC(C)C)O2`, the result was inactive.

Regarding `O=C(O)Cn1c(C(=O)Nc2nc(-c3ccccc3Cl)cs2)cc2ccccc21`, the compound was classed as inactive.

For `CC(=O)N[C@@H](CC(C)C)C(=O)O`, the compound was classed as inactive.

In the case of `CN(C(=O)c1c(O)c2ccccc2n(C)c1=O)c1ccccc1`, the result was inactive.

With `O=C1c2cccc(O)c2C(=O)c2c(O)cccc21`, the compound was called inactive.

Consider `C/C(=C(\CCO)SS/C(CCO)=C(\C)N(C=O)Cc1cnc(C)nc1N)N(C=O)Cc1cnc(C)nc1N`, for which the outcome was inactive.

For `O=C(O)CCC(=O)O`, the outcome was inactive.

In the case of `CCOc1cc(NC(C)=O)ccc1C(=O)OC`, the call was inactive.

As for `O=C(O)c1cc(=O)c2ccccc2o1`, the call was inactive.

For `COc1ccc(-c2cc(=O)c3c(O)cc(O[C@@H]4O[C@H](CO[C@@H]5O[C@@H](C)[C@H](O)[C@@H](O)[C@H]5O)[C@@H](O)[C@H](O)[C@H]4O)cc3o2)cc1O`, the compound was called inactive.

As for `Cc1c(NC(=O)c2cccnc2)c(=O)n(-c2ccccc2)n1C`, the compound was classed as inactive.

In the case of `Cn1c([N+](=O)[O-])cnc1COC(N)=O`, the outcome was inactive.

`CN1C[C@@H]2C[C@H]1CN2c1cc2c(cc1F)c(=O)c(C(=O)O)cn2C1CC1`: the result was inactive.

`CC(=O)[C@@]1(O)CC[C@H]2[C@@H]3C[C@H](C)C4=CC(=O)C=C[C@]4(C)[C@@]3(F)[C@@H](O)C[C@@]21C`: the outcome was inactive.

Turning to `C[C@H]1COc2c(C3(N)CC3)c(F)cc3c(=O)c(C(=O)O)cn1c23`, the call was inactive.

For `CNCc1ccccc1`, the compound was called inactive.

As to `NCc1ccc(S(N)(=O)=O)cc1`, the compound was classed as inactive.

`O=c1[nH]cnc2nc[nH]c12`: the compound was classed as inactive.

As to `CCOc1ccccc1O[C@H](c1ccccc1)[C@H]1CNCCO1`, the call was inactive.

`Nc1ccc(C(=O)Oc2ccccc2)c(O)c1`: the compound was called inactive.

On to `NC(=O)[C@@H]1CSSCCC(=O)N[C@@H](CCCCN=C(N)N)C(=O)NCC(=O)N[C@@H](CC(=O)O)C(=O)N[C@@H](Cc2c[nH]c3ccccc23)C(=O)N2CCC[C@H]2C(=O)N1` ([Mpa][hArg]GDWPC-NH2; disulfide 1-7), for which the compound was called inactive.

With `CC(C)NC[C@@H](O)COc1ccc(CC(N)=O)cc1`, the outcome was inactive.

In the case of `COc1ccccc1OCC(O)CO` (stereo not given), the call was inactive.
